What all share (conditions): mRNA level, 48 h; actives raise or lower the signal
Read-out in test [1]: ATP-citrate lyase (ACLY), ACLY (gene 47)
The test is described as follows: LTEA_HepaRG_ACLY: Life Technologies and Expression Analysis (LTEA) Assay for ATP-citrate lyase (ACLY) using HepaRG (AID 2283466). The essentials: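 HepaRG, 48 h exposure, 8-pt half-log dilutions (top 100 uM), 0.5% DMSO. Readout: ACLY mRNA, TaqMan qRT-PCR, housekeeping-normalized (ACTB/GAPDH/POLR2A). Bidirectional curve fit vs DMSO.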

Read-out in test [2]: Alkaline Phosphatase, Placental (ALPP) gene, ALPP (gene 250)
As to the kind of experiment: LTEA_HepaRG_ALPP: Life Technologies and Expression Analysis (LTEA) Assay for Alkaline Phosphatase, Placental (ALPP) gene using HepaRG (AID 2283468). In outline:
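Using human liver HepaRG cells, chemicals are tested in duplicate over 48 h at half-log concentrations topping at 100 uM; phenobarbital 1 mM serves as induction control. ALPP mRNA change by qRT-PCR, bidirectional fit against vehicle.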

Read-out in test [3]: Bcl-2 (BAD) gene, BAD (gene 572)
As to the kind of experiment: LTEA_HepaRG_BAD: Life Technologies and Expression Analysis (LTEA) Assay for Bcl-2 (BAD) gene using HepaRG (AID 2283469). The essentials: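 BAD transcript change, measured by qRT-PCR against three housekeeping genes and fitted in both directions relative to 0.5% DMSO, after 48 h chemical treatment of human HepaRG liver cells at concentrations up to 100 uM.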

Read-out in test [4]: Bcl-2 (BAX) gene, BAX (gene 581)
The test is described as follows: LTEA_HepaRG_BAX: Life Technologies and Expression Analysis (LTEA) Assay for Bcl-2 (BAX) gene using HepaRG (AID 2283470). The essentials:
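HepaRG (human liver), 48 h exposure, duplicate wells. 8-pt curve, half-log from 100 uM, 0.5% DMSO. BAX transcript by TaqMan qRT-PCR; ACTB/GAPDH/POLR2A normalization; gain or loss vs DMSO baseline.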

Read-out in test [5]: adenosine kinase (ADK) gene, ADK (gene 132)
As to the kind of experiment: LTEA_HepaRG_ADK: Life Technologies and Expression Analysis (LTEA) Assay for adenosine kinase (ADK) gene using HepaRG (AID 2283471). The essentials: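 Differentiated HepaRG cells dosed 48 h in serum-free induction medium, 0.5% DMSO vehicle, eight half-log concentrations from 100 uM, in duplicate. ADK mRNA by TaqMan qRT-PCR normalised to ACTB, GAPDH, POLR2A; bidirectional fit versus DMSO.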

Read-out in test [6]: Alpha-fetoprotein (AFP) gene, AFP (gene 174)
As to the kind of experiment: LTEA_HepaRG_AFP: Life Technologies and Expression Analysis (LTEA) Assay for Alpha-fetoprotein (AFP) gene using HepaRG (AID 2283472). The essentials: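 HepaRG, single lot; 48 h post-plating -> serum-free induction medium; cpd 8-pt, 100 uM top, half-log, 0.5% DMSO, duplicate, 48 h. RNA -> qRT-PCR AFP, norm ACTB/GAPDH/POLR2A. Bidirectional fit vs DMSO.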

Read-out in test [7]: BCL2L11 (gene 10018)
The test is described as follows: LTEA_HepaRG_BCL2L11: Life Technologies and Expression Analysis (LTEA) Assay for Bcl-2 (BCL2L11) gene using HepaRG (AID 2283473). The essentials:
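Human hepatic HepaRG cultures are treated 48 h with test chemicals (maximum 100 uM, 0.5% DMSO vehicle). Expression of BCL2L11 is measured by qRT-PCR against ACTB, GAPDH and POLR2A, with activity in either direction scored relative to vehicle.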

Read-out in test [8]: Apolipoprotein A-V (APOA5) gene, APOA5 (gene 116519)
As to the kind of experiment: LTEA_HepaRG_APOA5: Life Technologies and Expression Analysis (LTEA) Assay for Apolipoprotein A-V (APOA5) gene using HepaRG (AID 2283474). In outline: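 Concentration-response of APOA5 expression in HepaRG: eight half-log doses to 100 uM, 48 h, qRT-PCR normalized to ACTB/GAPDH/POLR2A, bidirectional fitting with 0.5% DMSO as baseline.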

Read-out in test [9]: Apoptosis regulator Bcl-2 (Homo sapiens) (UniProt P10415)
The test is described as follows: LTEA_HepaRG_BCL2: Life Technologies and Expression Analysis (LTEA) Assay for Bcl-2 gene using HepaRG (AID 2283475). In outline: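 HepaRG, plated 48 h then switched to serum-free induction medium; dosed 48 h, 8 conc. (max 100 uM, half-log steps), duplicate, 0.5% DMSO. Lysis in RLT, RNA isolated, TaqMan qRT-PCR for BCL2; ACTB/GAPDH/POLR2A normalisation; bidirectional fit vs DMSO.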

Read-out in test [10]: Bcl-2 (BID) gene, BID (gene 637)
As to the kind of experiment: LTEA_HepaRG_BID: Life Technologies and Expression Analysis (LTEA) Assay for Bcl-2 (BID) gene using HepaRG (AID 2283476). The essentials:
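Transcript levels of BID, measured by qRT-PCR and normalized to three housekeeping genes, were fitted bidirectionally against DMSO controls. Cells were HepaRG, dosed 48 h at up to 100 uM.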

Read-out in test [11]: Caspase-3 (Homo sapiens) (UniProt P42574)
The test is described as follows: LTEA_HepaRG_CASP3: Life Technologies and Expression Analysis (LTEA) Assay for cysteine-aspartic acid protease (CASP3) using HepaRG (AID 2283477). In outline: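 Transcript-level assay: CASP3 mRNA in human HepaRG after 48 h treatment, eight half-log concentrations from 100 uM in 0.5% DMSO, quantified by qRT-PCR.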

Read-out in test [12]: Cytochrome P450 (CYP24A1), CYP24A1 (gene 1591)
As to the kind of experiment: LTEA_HepaRG_CYP24A1: Life Technologies and Expression Analysis (LTEA) Assay for Cytochrome P450 (CYP24A1) using HepaRG (AID 2283478). In outline:
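Gene expression of CYP24A1 by TaqMan qRT-PCR in HepaRG after 48 h treatment, highest concentration 100 uM; activity fitted in both directions relative to DMSO vehicle.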

Read-out in test [13]: Cytochrome P450 (CYP1A2), CYP1A2 (gene 1544)
As to the kind of experiment: LTEA_HepaRG_CYP1A2: Life Technologies and Expression Analysis (LTEA) Assay for Cytochrome P450 (CYP1A2) using HepaRG (AID 2283479). In outline:
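In duplicate wells, HepaRG cultures maintained in 0.5% DMSO were treated 48 h across an 8-point, half-log series topping at 100 uM; phenobarbital (1 mM) served as induction control. Expression was read by qRT-PCR.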

Read-out in test [14]: cysteine-aspartic acid protease (CASP8), CASP8 (gene 841)
As to the kind of experiment: LTEA_HepaRG_CASP8: Life Technologies and Expression Analysis (LTEA) Assay for cysteine-aspartic acid protease (CASP8) using HepaRG (AID 2283480). The essentials: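 HepaRG, 48 h exposure, duplicate wells; 8 conc, half-log from 100 uM, 0.5% DMSO. Serum-free induction medium. CASP8 mRNA by TaqMan qRT-PCR, norm. ACTB/GAPDH/POLR2A; gain/loss fitted vs DMSO.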

Read-out in test [15]: Cytochrome P450 (CYP2B6), CYP2B6 (gene 1555)
As to the kind of experiment: LTEA_HepaRG_CYP2B6: Life Technologies and Expression Analysis (LTEA) Assay for Cytochrome P450 (CYP2B6) using HepaRG (AID 2283481). In outline:
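Human HepaRG, 48 h dosing, 0.5% DMSO vehicle, top dose 100 uM. CYP2B6 transcript by qRT-PCR, housekeeping-normalized, bidirectional curve fit.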

Read-out in test [16]: Cytochrome P450 2C19 (Homo sapiens) (UniProt P33261)
As to the kind of experiment: LTEA_HepaRG_CYP2C19: Life Technologies and Expression Analysis (LTEA) Assay for CYP2C19 using HepaRG (AID 2283482). In outline: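 Endpoint: CYP2C19 mRNA change, bidirectional fit vs 0.5% DMSO. Cells: HepaRG, 48 h exposure, eight-point series topping at 100 uM. Quantitation: qRT-PCR normalized to ACTB, GAPDH, POLR2A.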

Read-out in test [17]: CYP2C8 (gene 1558)
As to the kind of experiment: LTEA_HepaRG_CYP2C8: Life Technologies and Expression Analysis (LTEA) Assay for CYP2C8 using HepaRG (AID 2283483). In outline:
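CYP2C8 mRNA induction or loss, by qRT-PCR normalized to ACTB/GAPDH/POLR2A, is read in HepaRG cells after 48 h treatment. Concentrations run from 100 uM down in half-log dilutions, with 0.5% DMSO as vehicle and baseline.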

Read-out in test [18]: CYP2C9 (gene 1559)
The test is described as follows: LTEA_HepaRG_CYP2C9: Life Technologies and Expression Analysis (LTEA) Assay for CYP2C9 using HepaRG (AID 2283484). The essentials:
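Cells plated 48 h, switched to serum-free induction medium, then treated in duplicate for 48 h at eight concentrations (max 100 uM, 0.5% DMSO). RNA then analysed by qRT-PCR for CYP2C9; curves fitted in both directions relative to DMSO.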

Read-out in test [19]: Peroxisomal acyl-coenzyme A oxidase 1 (ACOX1) gene, ACOX1 (gene 51)
The test is described as follows: LTEA_HepaRG_ACOX1: Life Technologies and Expression Analysis (LTEA) Assay for Peroxisomal acyl-coenzyme A oxidase 1 (ACOX1) gene using HepaRG (AID 2283467). The essentials:
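Measured by qRT-PCR against three housekeeping genes: ACOX1 transcript change in human HepaRG cells after 48 h dosing. Concentrations ran up to 100 uM in half-log steps. Curves were fitted bidirectionally relative to 0.5% DMSO.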

Read-out in test [20]: CYP2E1 (gene 1571)
As to the kind of experiment: LTEA_HepaRG_CYP2E1: Life Technologies and Expression Analysis (LTEA) Assay for CYP2E1 using HepaRG (AID 2283485). The essentials:
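Human liver line HepaRG, plated 48 h, then serum-free induction medium + chemical x 48 h; 8-pt CRC from 100 uM, half-log, 0.5% DMSO, n=2. Readout: CYP2E1 mRNA qRT-PCR vs ACTB/GAPDH/POLR2A; bidirectional fit vs DMSO.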

Active and inactive are the calls of the source. The calls were made as follows: active = hit-call score of the fitted dose curve at least 0.9, where 1 is the maximum; inactive = score below 0.9.

Chain of Cytochrome P450 2C19 (Homo sapiens) (P33261 whole entry, looked up): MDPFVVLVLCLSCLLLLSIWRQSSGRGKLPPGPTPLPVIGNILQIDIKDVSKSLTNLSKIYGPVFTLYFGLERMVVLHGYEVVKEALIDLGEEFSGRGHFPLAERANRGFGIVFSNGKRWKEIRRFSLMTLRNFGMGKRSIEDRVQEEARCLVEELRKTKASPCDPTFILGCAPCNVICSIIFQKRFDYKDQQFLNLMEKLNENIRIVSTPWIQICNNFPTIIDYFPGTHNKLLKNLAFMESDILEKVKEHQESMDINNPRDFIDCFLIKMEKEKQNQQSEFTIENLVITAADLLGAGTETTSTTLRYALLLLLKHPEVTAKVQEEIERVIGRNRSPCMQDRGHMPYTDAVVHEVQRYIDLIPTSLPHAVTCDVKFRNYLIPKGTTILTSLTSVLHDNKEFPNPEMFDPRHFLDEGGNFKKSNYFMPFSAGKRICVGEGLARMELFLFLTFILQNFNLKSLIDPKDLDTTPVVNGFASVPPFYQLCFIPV
Chain of Caspase-3 (Homo sapiens) (P42574 whole entry, looked up): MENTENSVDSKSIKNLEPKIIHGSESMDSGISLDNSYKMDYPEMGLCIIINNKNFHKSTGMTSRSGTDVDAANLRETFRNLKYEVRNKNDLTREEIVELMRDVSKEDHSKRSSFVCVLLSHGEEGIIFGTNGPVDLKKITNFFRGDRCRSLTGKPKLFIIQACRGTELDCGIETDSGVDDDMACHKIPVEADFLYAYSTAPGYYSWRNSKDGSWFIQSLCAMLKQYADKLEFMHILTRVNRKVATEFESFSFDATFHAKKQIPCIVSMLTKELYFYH
Chain of Apoptosis regulator Bcl-2 (Homo sapiens) (P10415 whole entry, looked up): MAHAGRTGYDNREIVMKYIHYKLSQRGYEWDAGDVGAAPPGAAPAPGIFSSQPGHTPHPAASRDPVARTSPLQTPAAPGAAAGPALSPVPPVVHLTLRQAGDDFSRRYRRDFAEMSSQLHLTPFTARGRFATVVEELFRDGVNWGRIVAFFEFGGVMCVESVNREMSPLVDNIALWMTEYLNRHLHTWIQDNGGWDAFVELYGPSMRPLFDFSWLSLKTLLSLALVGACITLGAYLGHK

A word on the AC50: it is the concentration at which the activity in the assay is half-maximal. With `CCCCCCOC(=O)CC(CC(=O)OCCCCCC)(OC(=O)CCC)C(=O)OCCCCCC`, the call in test [1], in test [2], in [3], in test [4], in [5] and in test [6] was inactive. For the same compound, the compound was called inactive in test [7], in [8], in [9], in test [10], in [11] and in [12]. The call in test [13], in test [14], in test [16], in test [17] and in test [18] was inactive. Also, in test [15], the AC50 was 12.3 µM (active).
As to `CC(C)CC(C)O` (stereo unspecified), the compound was called inactive in test [1], in [19], in test [2], in test [3], in [4] and in test [5]. The result in test [6], in test [7], in [8], in test [10], in [11] and in [12] was inactive. The compound was classed as inactive in test [14], in [15], in test [16], in [17], in test [18] and in test [20]. Further, in [13], the concentration at half-maximal activity (AC50) was 50 µM (active).
Consider `NNC(=O)c1ccncc1`, for which the compound was called inactive in test [1], in test [19], in test [2], in [3], in [4] and in [6]. For the same compound, the result in test [7], in [8], in test [9], in test [10], in test [11] and in test [12] was inactive. In addition, the compound was classed as inactive in test [13], in [14], in test [16], in test [17], in [18] and in [20]. For the same compound, the AC50 in [15] was 10.4 µM (active).

The values are drawn from PubChem BioAssay (EPA / NIEHS).
